What all share (details): actives raise or lower the signal
Experiment [1] is described as follows: CEETOX_H295R_CORTISOL_noMTC: CeeTox H295R High-throughput Steroidogenesis Assay for Cortisol, maximum tolerated concentration (MTC) filtered results only (AID 2283916). Summed up: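 H295R adrenal cells were pre-stimulated 48 h with 10 uM forskolin, then exposed 48 h to test chemical in 0.1% DMSO. Medium cortisol was measured by MTBE extraction and HPLC-MS/MS; bidirectional fit versus DMSO, concentrations not MTC-filtered.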

Experiment [2] is described as follows: CEETOX_H295R_CORTIC_noMTC: CeeTox H295R High-throughput Steroidogenesis Assay for Corticosterone (CORTIC), maximum tolerated concentration (MTC) filtered results only (AID 2283917). As to the method: CEETOX_H295R is a cell-based, multiplexed-readout assay that uses H295R, a human adrenal gland cell line, with measurements taken at 48 hours after chemical dosing in a 96-well plate.CEETOX_H295R_CORTIC_noMTC is one of 12 assay component(s) measured or calculated from the CEETOX_H295R assay (11 hormones and 1 viability assay). It is designed to make measurements of hormone induction, a form of inducible reporter, as detected with absorbance signals by HPLC-MS-MS technology. The concentrations for these components have not been pre-filtered for the maximum tolerated concentration (MTC) based on the MTT assay (_noMTC).Data from the assay component CEETOX_H295R_CORTIC_noMTC was analyzed into 1 assay endpoint. This assay endpoint, CEETOX_H295R_CORTIC_noMTC, was analyzed with bidirectional fitting relative to DMSO as the negative control and baseline of activity. […]
Cell culture and media preparation procedures were conducted in accordance with OECD Test No. 456 guidelines, with minor modifications. […] For steroid quantification, media samples were shipped to OpAns, LLC (Durham, NC) on dry ice, and samples were thawed to room temperature prior to liquid-liquid extraction. […] Steroid hormones were separated by HPLC, eluted using a reverse phase C18 gradient with electrospray positive ionization, followed by quantification by tandem mass spectrometry (MS/MS). […]

The nature of experiment [3]: CEETOX_H295R_DOC_noMTC: CeeTox H295R High-throughput Steroidogenesis Assay for DOC, maximum tolerated concentration (MTC) filtered results only (AID 2283918). Summed up: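 H295R cells prestimulated 48 h with 10 uM forskolin, then exposed 48 h to test chemical (0.1% DMSO final). Medium 11-deoxycorticosterone extracted with MTBE, quantified by HPLC-MS/MS; bidirectional fit versus DMSO, concentrations not MTC-filtered.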

Experiment [4] can be described thus: CEETOX_H295R_PROG_noMTC: CeeTox H295R High-throughput Steroidogenesis Assay for Progesterone (PROG), maximum tolerated concentration (MTC) filtered results only (AID 2283920). A digest of the protocol: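 H295R human adrenal cells were prestimulated 48 h with 10 uM forskolin, then exposed 48 h to test chemical (0.1% DMSO final). Progesterone in medium was quantified by HPLC-MS/MS; bidirectional fitting versus DMSO, concentrations not MTC-filtered.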

SMILES strings stand for the structures. The source made the active and inactive calls. How the source made its calls: active means hit-call score of the fitted dose curve at least 0.9, where 1 is the maximum; inactive means score below 0.9.

Regarding `Cc1ccc(C(C)C)cc1O`, the compound was classed as inactive in experiment [1], in experiment [2] and in experiment [3]. Besides, in experiment [4], the AC50 was 41.4 µM (active).
Take `CC1CC(OC(=O)c2ccccc2O)CC(C)(C)C1` (stereo not drawn): the call in experiment [1], in experiment [2], in experiment [3] and in experiment [4] was inactive.
